From PubChem BioAssay (NCI)
Compounds without any hit were thinned out: in the full panel of roughly 79,000, 15% have a hit. Activity calls are given as the source filed them. Cut-off read from the data, not from the text of the source: active = growth inhibition above about 70%; inactive = the rest.

Experiment: NCI Yeast Anticancer Drug Screen. Data for the rad14 strain (AID 159);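 note: 0% = growth of vehicle-treated control cultures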
Conditions: S. cerevisiae rad14 strain growth inhibition, hits give high values
Description: Growth inhibition of yeast strains with defined genetic alterations is measured as a screen for potential anti-cancer activity. Selected strains with alterations in DNA damage repair or cell cycle control were exposed to compounds and growth inhibition was measured relative to vehicle treated controls. The strain used in this assay is rad14

Measured: growth inhibition

Nc1ccccc1C(=O)OCCc1ccccc1
active: at 100.0 µM 97%
inactive: at 1.2 µM -19% | at 3.7 µM -10% | at 11.0 µM -21% | at 33.0 µM -12%

O=C1c2ccc3ccccc3c2CCC1N1CCCCC1 (stereo not given)
inactive: at 1.2 µM 14% | at 3.7 µM 33% | at 11.0 µM 50%
active: at 33.0 µM 97% | at 100.0 µM 98%

O=[N+]([O-])c1oc2ccc3ccccc3c2c1CCO
active: at 1.2 µM 94% | at 3.7 µM 97% | at 11.0 µM 98% | at 33.0 µM 99% | at 100.0 µM 99%

CN(C)CCSC1=Nc2ccc(Cl)cc2C(c2ccccc2Cl)=NC1
inactive: at 1.2 µM 0% | at 3.7 µM 4% | at 11.0 µM 17% | at 33.0 µM 45%
active: at 100.0 µM 75%

C[C@]12CCc3nonc3C1CC[C@@H]1C2CC[C@]2(C)C(=O)CCC12 (stereo not given in full)
inactive: at 1.2 µM 27% | at 3.7 µM 38% | at 11.0 µM 38% | at 33.0 µM 46% | at 100.0 µM 60%

Nc1nc(N)c2c(Cl)c(CNc3ccc(C(=O)NC(CC(=O)O)C(=O)O)cc3)ccc2n1 (stereo not given)
inactive: at 1.2 µM -8% | at 3.7 µM -11% | at 11.0 µM -18% | at 33.0 µM 44%
active: at 100.0 µM 78%

CC[C@@]1(O)C(=O)OCc2c1cc1n(c2=O)Cc2cc3c(NC(=O)CN)cccc3nc2-1
inactive: at 1.2 µM 2% | at 3.7 µM -4% | at 11.0 µM 0% | at 33.0 µM -4% | at 100.0 µM -1%

Oc1ccc(Cl)cc1Cc1ccccc1
inactive: at 1.2 µM -23% | at 3.7 µM -23% | at 11.0 µM 54%
active: at 33.0 µM 99% | at 100.0 µM 99%
